In PubChem BioAssay (NCATS):
Results filed as inconclusive are left out. Active and inactive are the calls of the source. The call rests on the fitted dose curve; in most records, active means well fitted inhibition curve with a large enough effect; inconclusive means small, poorly fitted or top-dose-only effect, or effect the other way, or another doubt; inactive means flat fitted curve, though single readings scatter.

experiment: qHTS Assay for Identification of Small Molecule Antagonists for Thrombopoietin (TPO) Signaling Pathway (AID 918); conditions: TPO-dependent cell signaling reporter, antagonist mode; further: nearly all actives have a fitted effect of over 60% in size
How it was run: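 Inhibitors of TPO signaling are sought by stimulating IL-3-starved murine Ba/F3 cells (human TPO receptor, Glycoprotein IIb-driven luciferase) with TPO at its EC50 of 26 pM alongside compound. After 24 hrs at 37 C, reporter luminescence is measured.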
Potency means the concentration at half of the fitted maximal effect.

| Structure (SMILES) | Potency |
| --- | --- |
| CN(C)CCCN1c2ccccc2Sc2ccc(Cl)cc21 | 12.6 µM (active) |
| OCc1cc(C(O)CNCCCCCCOCCCCc2ccccc2)ccc1O (stereo not drawn) | 10 µM (active) |
| OCCN1CCN(CCCN2c3ccccc3Sc3ccc(Cl)cc32)CC1 | 15.8 µM (active) |
